# High-throughput results: PubChem BioAssay, University of Kansas High Throughput Screening Laboratory
# Pf apPOL block – Pf-apPOL DNA polymerase inhibition | Recombinant Pf-apPOL, molecular beacon fluorescence, 1.5 h | 0.25% of 210,000 active | inhibition, % at 10 µM
# mHTT-CaM PPI inh – inhibitors of human mutant huntingtin-calmodulin interaction; P42858; AlphaScreen His-mHTT/GST-CaM binding, luminescence; inhibition, % at 15 µM; 3.6% of 190,000 active;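 note: 0% = both proteins with DMSO and 100% = one protein alone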
# * = called active by the depositor; · = no result given. Shown are actives, neighbours in structure and some others; about 3.6% of the full set was active somewhere. Cut-off read from the data, not from the text of the source: active = inhibition above about 50%; inactive = the rest.
SMILES,Pf apPOL block,mHTT-CaM PPI inh
COc1ccc(-c2c(O)c3ccc(O)cc3oc2=O)cc1,0.9,0.5
CCOC(=O)CCC(=O)Nc1cc(C)nn1-c1nc(-c2ccc(F)cc2)cs1,-4.2,-12.2
CC(C)C(=O)Nc1c2c(nn1-c1ccc(Oc3ccccc3)cc1)CSC2,5.3,65.0*
O=C1NN(c2ccccc2)C(=O)/C1=C/c1cccc(OCCOc2ccc([N+](=O)[O-])cc2)c1,2.8,27.0
CC1=C(C(=O)Nc2ccc(C)cn2)C(c2ccccc2)C2=C(CCCC2=O)N1 (stereo unspecified),50.8*,2.0
COc1ccc(NC(=O)N2CCC(N3CCN(Cc4ccccc4)C3=O)CC2)cc1,-0.7,2.6
O=C(NCc1ccc(F)cc1)c1csc(Nc2ccccc2)n1,-1.9,5.4
Cc1cc(C(=O)Nc2ccccc2)c(C)o1,-8.9,5.4
COc1ccc(OC)c(CNC(=O)C2CCN(c3nccnc3Oc3ccccc3)CC2)c1,-18.1,1.5
O=C(NC1CC2CC1N(S(=O)(=O)c1ccc3c(c1)CCC3)C2)c1ccccc1 (stereo unspecified),-4.6,5.1
O=C1CC(=C2C(=O)c3ccccc3C2=O)c2ccccc21,·,86.3*
O=C1NN(c2ccccc2)C(SCc2ccccc2Cl)=Nc2ccccc21,5.6,·
CCOc1ccc(NC(=O)C2=C(C)NC(=O)NC2c2ccc([N+](=O)[O-])cc2)cc1 (stereo unspecified),2.5,-20.0
COc1ccc(/C=C2\C(=O)c3ccccc3C2=C(C#N)C#N)cc1OC,-1.3,92.0*
CCCCC[C@@H](C)N1C[C@H](COCc2ccccc2)Oc2cc(N3CCC[C@H]3C(N)=O)ccc2S1(=O)=O,-4.7,21.9
c1cc2c(cc1CNC1CCCC1)OCO2,-11.3,-3.9
COc1ccccc1NC(=O)CN1C(=O)C2CCCN2C(=O)c2cc(Cl)ccc21 (stereo unspecified),-4.3,-0.5
COc1cc(C(=O)NCc2ccc3c(c2)OCO3)cc(OC)c1OC,-5.0,-5.0
COc1ccc(CNC(=O)C2CCCN(c3nnc4ccc(C(F)(F)F)cn34)C2)cc1 (stereo unspecified),-1.5,15.9
CCc1ccc(NS(=O)(=O)c2ccc(OC)cc2)cc1,-3.8,-9.7
COc1ccc(C2CC(=O)Nc3n[nH]c(-c4ccc(Cl)cc4)c32)c(OC)c1 (stereo unspecified),-2.7,38.8
COc1cc(OC)cc(-n2nc(C(=O)NCc3ccc(F)cc3)c3ccccc3c2=O)c1,4.7,13.0
CCC(C)c1ccc(NC(=O)CCCC(=O)O)cc1 (stereo unspecified),-2.1,-3.6
COc1ccc(N(CC(=O)Nc2ccc(Oc3ccccc3)cc2)S(C)(=O)=O)cc1OC,-7.8,51.8*
COc1ccc(/C=C2\CCC3=C2OC(N)=C(C#N)C3c2ccc(OC)cc2)cc1 (stereo unspecified),-9.8,63.0*
SMILES,Pf apPOL block,mHTT-CaM PPI inh
CCOC(=O)N1CCN(C(=O)c2ccc(C)c(Cl)c2)CC1,-4.2,-2.6
CCOc1cccc2nnc(NC(=O)c3ccc(C)cc3)n12,31.0,50.9*
Nc1nc(N)nc(-c2cccnc2)n1,-8.7,·
CC1CCN(C(=O)C2CCc3sc(C(=O)N4CCCCC4)cc3C2)CC1 (stereo unspecified),-0.4,5.3
COc1ccccc1C1=NN(C(=O)CN2CCCCC2)C(c2cccc(F)c2)C1 (stereo unspecified),-6.1,20.6
CCOc1ccccc1NC(=O)CN(c1ccc(F)cc1)S(C)(=O)=O,66.1*,-3.8
O=C(CCS(=O)(=O)c1ccc(Cl)cc1)Nc1nnc(Cc2ccc3c(c2)OCO3)o1,8.5,4.1
CCc1nc(N2CCCC2=O)sc1C(=O)N1CCN(c2cccc(C)c2C)CC1,-1.3,63.8*
CCc1ccc(NC(=O)C2CCN(c3c(C#N)cnc4ccccc34)CC2)cc1,-0.7,4.8
O=C(c1ccc(Cn2c(=O)[nH]c3ccccc3c2=O)cc1)N1CCc2ccccc2C1,-6.4,59.8*
Cc1ccc(NC(=O)N2CCCC2c2cc(C(C)C)no2)cc1C (stereo unspecified),-3.0,-6.3
O=C1OC(/C=C/c2ccc([N+](=O)[O-])cc2)=NC/1=C/c1cccc([N+](=O)[O-])c1,1.2,8.0
CCC(=O)NC(c1ccccc1)c1ccc2cccnc2c1O (stereo unspecified),-0.1,100.0*
CN(C)S(=O)(=O)c1ccc(C(=O)N2Cc3nn(C(C)(C)C)c(-n4cccc4)c3C2)cc1,-2.7,53.8*
Cc1cc(C)c(S(=O)(=O)N2CCC(c3nc(CNC(=O)C4CC4)cs3)CC2)c(C)c1,-1.2,9.3
CCCc1c(C)nc2c(C(=O)NCc3ccc(C)cc3)c[nH]n2c1=O,9.7,21.0
COc1ccc(S(=O)(=O)Oc2ccc3c(c2)OC(=Cc2ccccc2)C3=O)cc1,-4.4,3.9
CCn1cnc2ccc(-c3noc(Cc4c[nH]c5ccccc45)n3)cc21,-5.3,99.2*
COc1cc(C(=O)NCCc2ccc(Cl)cc2)cc(OC)c1OC,-2.7,0.7
COc1ccc(Nc2nnc(-c3ccc(C)c(S(N)(=O)=O)c3)c3ccccc23)cc1C(N)=O,-6.0,53.6*
COc1ccc(OCC(=O)Nc2cc(-c3nc4ncccc4o3)ccc2C)cc1,-2.7,8.0
